Reference: PubChem BioAssay (NCI)
About 83,000 compounds went through this panel and 20% of them were active in at least one assay; those are over-represented in the sample as a whole.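 Method: cells in 96-well plates; compound added at one concentration; 48 h incubation; percent growth measured; values under 10 scored active.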 A number with no mark means an inactive call. The source made the active and inactive calls.

Each compound was assayed on HL-60(TB) leukemia (assay: NCI-60 one-dose screen, 48 h (100 = growth as untreated, 0 = no growth, -100 = all killed)). Conditions: 10 µM unless noted.
CCN1Cc2nc3sc(C)c(C)c3c(=O)n2C=C1C was tested, and the growth was 1.07% (active). In the case of CS(=O)(=O)CCNCc1ccc(-c2ccc3ncnc(Nc4ccc(OCc5cccc(F)c5)c(Cl)c4)c3c2)o1, the growth is reported as 20.3%. CN(C)c1ccc(NC(=O)c2ccc(/C=C/C(=O)c3ncc[nH]3)cc2)cc1 gave a growth of 17.5%. In the case of COc1ccc(OC)c(Cn2cc3c(c2)-c2oncc2CC3)c1, the growth is reported as 13.7%. For CC1=NC2=Nn3c(c4cnn(-c5ccccc5)c4n/c3=N\N)NN2C(c2ccccc2)=C1, the growth was 106%. For C=C1C(=O)O[C@H]2[C@H]1CC/C(COC(=O)/C=C\C(=O)NCc1ccc(Cn3c(=O)sn(-c4ccc(C#N)cc4)c3=O)cc1)=C\CC[C@@]1(C)O[C@@H]21, the growth was -40.3% (active). CCOC(=O)C1=C(C)c2ccc(OC)c(OC)c2C1 gave a growth of 106%. With O=[N+]([O-])c1cc(Br)c2cccc3c2c1CC3 the growth was 94.4%. In the case of CCOC(=O)c1cc(/C(=N\O)c2cc(OC)c(OC)c(OC)c2)n2cc(C)cc(C)c12, the growth is reported as 9.42% (active). O=C(O)c1ccc2c3c(ncnc13)-c1ccccc1C2=O showed a growth of 85.1%. Compound CN1CCN(c2nc(-c3cccnc3)nc3sc4c(c23)CCCCCC4)CC1 has a growth of 87.2%. For COc1ccc2[nH]c(=O)c(CN3CCN(c4nccc(-c5ccc(Cl)cc5)n4)CC3)cc2c1, the growth was 90.1%. Compound COc1cc(-c2ccc(N=Nc3c(O)c(C(=O)Nc4ccccc4OC)cc4ccccc34)c(OC)c2)ccc1N=Nc1c(O)c(C(=O)Nc2ccccc2OC)cc2ccccc12 has a growth of 79.2%. Compound Cc1nc(-n2[nH]c(=O)ccc2=O)sc1N=Nc1ccccc1 has a growth of 98%. C=C1C(=O)O[C@H]2[C@H]1CC/C(COC(=O)c1c[nH]c3ccccc13)=C\CC[C@@]1(C)O[C@@H]21 was tested, and the growth was -25.9% (active). In the case of CC1=C(SCCC(=O)OC(C[Se]C2=C(C)C(=O)c3ccccc3C2=O)C(=O)NCCCCCC(=O)OCc2ccccc2)C(=O)c2ccccc2C1=O (stereo not given), the growth is reported as -1.59% (active). With CC[C@]1(O)CC2CN(CCc3c([nH]c4ccccc34)[C@@](C(=O)OC)(c3cc4c(cc3OC)N(C)[C@H]3[C@@](O)(C(=O)OC)[C@H](OC(C)=O)[C@]5(CC)C=CCN6CC[C@]43[C@@H]65)C2)C1 (stereo not given in full) the growth was 2.87% (active). For CC(C)(C)OC(=O)N1CCN(c2ccc(N)cc2)C(=O)C1, the growth was 102%. In the case of CC(O)C(F)(F)C(F)(F)C(F)(F)F (stereo not given), the growth is reported as 101%. In the case of COc1cc2c3c(n(C4CCNCC4)c(=O)c2cc1OC)-c1cc2c(cc1C3=O)OCO2, the growth is reported as -50.3% (active). For CN(C)Cc1cccs1, the growth was 104%. CCCOC(=O)N[C@H]1CCc2cc(OC)c(OC)c(OC)c2-c2ccc(SC)c(=O)cc21 was tested, and the growth was -39.7% (active). With CC(=O)Oc1cc2ccccc2cc1C(C)C the growth was 103%. With Cc1cc2c(-c3nc4ccccn4c3Nc3cccc4ccccc34)c(O)c(O)cc2c(O)c1-c1c(C)cc2c(-c3nc4ccccn4c3Nc3cccc4ccccc34)c(O)c(O)cc2c1O the growth was 28.6%. Work on c1ccc(-c2[nH]c3ccccc3c2-c2ccccc2)cc1 yielded a growth of 78.7%. For CC(C)(C)n1cc(-c2ccnc(NCCCNS(=O)(=O)c3cccc4ccccc34)c2)c(-c2cccc(O)c2)n1, the growth was 25.4%. COc1cc(/C(C)=C(\c2ccc(Cl)cc2)c2ccc(OCCN(C)C)cc2)ccc1F was tested, and the growth was 54.4%. CCOC(=O)Nc1cc(-c2ccc(C)c(NS(C)(=O)=O)c2)nn2c(C)nnc12 gave a growth of 10.8%. In the case of CCOC(=O)c1nc2c3ccccc3ccn2c1C(=O)OC, the growth is reported as 94.9%. Compound N#Cc1ccc(OC(=O)Nc2ccc(Cl)c(Cl)c2)cc1 has a growth of 64.2%. CCCCCCCCOC(=O)C(C)OC(=O)OCCOCCOC(=O)OC(C)C(=O)OCCCCCCCC (stereo not given) was tested, and the growth was 108%. COc1ccc(-c2nn(-c3cccc(NC(=O)c4cc(C(F)(F)F)cc(C(F)(F)F)c4)c3)cc2-c2ccncc2)cc1Cl gave a growth of 88.9%. C#CC[C@@H]1C[C@]2(C)[C@H]3CC[C@@H]4[C@H]5C(C(=C)C)CC[C@]5(C(=O)NCCN(CCN)CCN)CC[C@@]4(C)[C@]3(C)CC[C@H]2C(C)(C)[C@H]1OC(C)=O (stereo not given in full) gave a growth of 41.5%. CCOC(=O)C#Cc1c(C(=O)OCC)nnn1Cc1ccc(C(F)(F)F)cc1 was tested, and the growth was 39%. CCCC[N+]1(C)CCN=C1Cc1ccccc1 (stereo not given) gave a growth of 88.9%. With COc1ccc(-c2cn3c(C(=O)Nc4ccccc4Cl)c(-c4ccccc4)c4c3n2CCCC4)cc1 the growth was 83.4%. CCOC(=O)/C(C#N)=C\Nc1ccc2ncnc(Nc3ccc(Cl)cc3Cl)c2c1 showed a growth of 108%. With COc1cc(-c2nc(C(=O)NCC(=O)NO)nn2-c2ccc(Cl)cc2)cc(OC)c1OC the growth was 97.4%. Work on CS(=O)(=O)N(c1cc(-c2ccc3ncnc(Nc4ccc(F)c(Cl)c4)c3c2)cnc1Cl)S(C)(=O)=O yielded a growth of 20.4%. CCN1C(=S)N(CC)C2C1NC(=S)N2/N=C/C=C/c1ccccc1 (stereo not given) was tested, and the growth was -22.2% (active).
